Records with an inconclusive call do not appear. Activity calls are given as the source filed them. Calls follow the shape of the dose curve; as a rule, active = well fitted curve in the direction sought with a large enough effect; inconclusive = small, poorly fitted or top-dose-only effect, or another doubt; inactive = no such curve, though single readings can be large; an effect the other way counts as inactive or inconclusive.
Columns and labels:
MCC-13 = test: qHTS assay to identify novel small-molecules to repurpose for Merkel cell carcinoma treatment (AID 1296009); details: MCC and control cell lines, CellTiter-Glo viability, 72 h; series mostly up to 46 µM; also: nearly all actives have a fitted effect of over 60% in size
Method in brief: (§1)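 CellTiter-Glo luminescence after 72 hr compound exposure at 37 degree celsius gave cell viability. Libraries NPC and MIPE were run as 8- and 11-point dose responses; RLUs normalized to DMSO (negative) and no-cell (cytotoxicity) controls.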

MKL-1 = test: as above; details: MCC and control cell lines, CellTiter-Glo viability, 72 h; series mostly up to 46 µM
Method in brief: as §1

MKL-2 = test: as above; details: MCC and control cell lines, CellTiter-Glo viability, 72 h; series mostly up to 46 µM
Method in brief: as §1

UISO = test: as above; details: MCC and control cell lines, CellTiter-Glo viability, 72 h; series mostly up to 46 µM
Method in brief: as §1

WaGa = test: as above; details: MCC and control cell lines, CellTiter-Glo viability, 72 h; series mostly up to 46 µM
Method in brief: as §1

C33A = test: Primary qHTS to identify gynecologic anti-cancer compounds using libraries of approved drugs and bioactive compounds (AID 1345084); details: Gynecologic cancer cell panel viability, ATPlite luminescence, 48 h; series mostly up to 57.5 µM; also: nearly all actives have a fitted effect of over 55% in size
Method in brief: (§2)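 Luminescence from the ATPlite ATP-monitoring reagent indicates viable cell number; lower signal means cytotoxicity. Cells received compound 16 h after seeding and were exposed for 48 h across five concentrations.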

CASKI = test: as above; details: Gynecologic cancer cell panel viability, ATPlite luminescence, 48 h; series mostly up to 57.5 µM
Method in brief: as §2

Es-2 = test: as above; details: Gynecologic cancer cell panel viability, ATPlite luminescence, 48 h; series mostly up to 57.5 µM
Method in brief: as §2

HeLa = test: as above; details: Gynecologic cancer cell panel viability, ATPlite luminescence, 48 h; series mostly up to 57.5 µM
Method in brief: as §2

Hek293T = test: as above; details: Gynecologic cancer cell panel viability, ATPlite luminescence, 48 h, control line for the selectivity index; series mostly up to 57.5 µM
Method in brief: as §2

JEG-3 = test: as above; details: Gynecologic cancer cell panel viability, ATPlite luminescence, 48 h; series mostly up to 57.5 µM
Method in brief: as §2

OV90 = test: as above; details: Gynecologic cancer cell panel viability, ATPlite luminescence, 48 h; series mostly up to 57.5 µM
Method in brief: as §2

PA-1 = test: as above; details: Gynecologic cancer cell panel viability, ATPlite luminescence, 48 h; series mostly up to 57.5 µM
Method in brief: as §2

SKOV3 = test: as above; details: Gynecologic cancer cell panel viability, ATPlite luminescence, 48 h; series mostly up to 57.5 µM
Method in brief: as §2

Tov-21-G = test: as above; details: Gynecologic cancer cell panel viability, ATPlite luminescence, 48 h; series mostly up to 57.5 µM
Method in brief: as §2

Tov112D = test: as above; details: Gynecologic cancer cell panel viability, ATPlite luminescence, 48 h; series mostly up to 57.5 µM
Method in brief: as §2

[1] = Drug repurposing screens with cells derived from glioblastoma tumor samples (AID 1345199); details: GBM patient neurospheres viability, ATP luminescence, 48 h; also: nearly all actives have a fitted effect of over 40% in size; also: potency is read from the fitted curve at half-maximal effect
Method in brief: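 Primary testing used CD133+ neurospheres from four GBM patients, seven concentrations, 48 h exposure and ATP-based viability; confirmation added three slower-growing patient lines.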

MCC-26 = test: qHTS assay to identify novel small-molecules to repurpose for Merkel cell carcinoma treatment (AID 1296009); details: MCC and control cell lines, CellTiter-Glo viability, 72 h; series mostly up to 46 µM; also: nearly all actives have a fitted effect of over 60% in size
Method in brief: as §1

NIH3T3 = test: as above; details: MCC and control cell lines, CellTiter-Glo viability, 72 h; at 44.8 µM (top of the series) unless noted
Method in brief: as §1

CAOV3 = test: Primary qHTS to identify gynecologic anti-cancer compounds using libraries of approved drugs and bioactive compounds (AID 1345084); details: Gynecologic cancer cell panel viability, ATPlite luminescence, 48 h; series mostly up to 57.5 µM; also: nearly all actives have a fitted effect of over 55% in size
Method in brief: as §2

[2] = at 45.9 µM (top of the series), tumour line B
[3] = at 45.9 µM (top of the series), tumour line D
[4] = at 46 µM (top of the series), tumour line A
[5] = at 46.1 µM (top of the series), tumour line C
% is scaled to controls: 0 for no effect and ±100 for the full control effect.

OCCN1C[C@H](O)[C@@H](O)[C@H](O)[C@H]1CO
inactive: outcome (MCC-13) | outcome (MKL-1) | outcome (MKL-2) | outcome (UISO) | outcome (WaGa) | outcome (C33A) | outcome (CASKI) | outcome (Es-2) | outcome (HeLa) | outcome (Hek293T) | outcome (JEG-3) | Potency (OV90) | outcome (PA-1) | outcome (SKOV3) | outcome (Tov-21-G) | outcome (Tov112D) | activity, negative = cell killing [1, 2] -4.15% | activity, negative = cell killing [1, 3] -2.64% | activity, negative = cell killing [1, 4] -17.7% | activity, negative = cell killing [1, 5] -28.1%

COc1ccccc1Oc1c(NS(=O)(=O)c2ccc(C(C)(C)C)cc2)nc(-c2ncccn2)nc1OCCO
inactive: outcome (MCC-26) | outcome (MKL-1) | outcome (MKL-2) | outcome (NIH3T3) | outcome (UISO) | outcome (WaGa) | outcome (C33A) | outcome (CAOV3) | outcome (CASKI) | outcome (Es-2) | outcome (HeLa) | outcome (Hek293T) | outcome (JEG-3) | Potency (OV90) | outcome (PA-1) | outcome (SKOV3) | outcome (Tov-21-G) | outcome (Tov112D) | activity, negative = cell killing [1, 2] -11.9% | activity, negative = cell killing [1, 3] -7.18% | activity, negative = cell killing [1, 4] -57.2% | activity, negative = cell killing [1, 5] -29.9%

O[C@@H]1CO[C@H]2[C@@H]1OC[C@@H]2O
inactive: outcome (MCC-13) | outcome (MKL-1) | outcome (MKL-2) | outcome (UISO) | outcome (WaGa) | outcome (C33A) | outcome (CAOV3) | outcome (CASKI) | outcome (Es-2) | outcome (HeLa) | outcome (Hek293T) | outcome (JEG-3) | Potency (OV90) | outcome (PA-1) | outcome (SKOV3) | outcome (Tov-21-G) | outcome (Tov112D) | activity, negative = cell killing [1, 2] -8.03% | activity, negative = cell killing [1, 3] 1.68% | activity, negative = cell killing [1, 5] -10.9%

CC(=O)Nc1ccc(C(=O)O)cc1
inactive: outcome (MCC-13) | outcome (MKL-1) | outcome (MKL-2) | outcome (UISO) | outcome (WaGa) | outcome (C33A) | outcome (CASKI) | outcome (Es-2) | outcome (HeLa) | outcome (Hek293T) | outcome (JEG-3) | Potency (OV90) | outcome (PA-1) | outcome (SKOV3) | outcome (Tov-21-G) | outcome (Tov112D) | activity, negative = cell killing [1, 2] -15.7% | activity, negative = cell killing [1, 3] 14.1% | activity, negative = cell killing [1, 4] -33.2% | activity, negative = cell killing [1, 5] -22.1%

CN1C[C@@H]2C[C@H]1CN2c1cc2c(cc1F)c(=O)c(C(=O)O)cn2C1CC1
inactive: outcome (MCC-13) | outcome (MKL-1) | outcome (MKL-2) | outcome (UISO) | outcome (WaGa) | outcome (C33A) | outcome (CASKI) | outcome (Es-2) | outcome (HeLa) | outcome (Hek293T) | outcome (JEG-3) | Potency (OV90) | outcome (PA-1) | outcome (SKOV3) | outcome (Tov-21-G) | outcome (Tov112D) | activity, negative = cell killing [1, 2] 4.99% | activity, negative = cell killing [1, 3] -9.88% | activity, negative = cell killing [1, 4] -19.7% | activity, negative = cell killing [1, 5] 3.73%

CCOC(=O)[C@H](CCc1ccccc1)N[C@@H](C)C(=O)N1CCC[C@H]1C(=O)O
inactive: outcome (MCC-13) | outcome (MKL-1) | outcome (MKL-2) | outcome (NIH3T3) | outcome (UISO) | outcome (WaGa) | outcome (C33A) | outcome (CAOV3) | outcome (CASKI) | outcome (Es-2) | outcome (HeLa) | outcome (Hek293T) | outcome (JEG-3) | Potency (OV90) | outcome (PA-1) | outcome (SKOV3) | outcome (Tov-21-G) | outcome (Tov112D) | activity, negative = cell killing [1, 2] -10.1% | activity, negative = cell killing [1, 3] -16.5% | activity, negative = cell killing [1, 4] -13.8% | activity, negative = cell killing [1, 5] -21.6%

CCOC(=O)c1cccnc1
inactive: outcome (MCC-13) | outcome (MKL-1) | outcome (MKL-2) | outcome (UISO) | outcome (WaGa) | outcome (C33A) | outcome (CAOV3) | outcome (CASKI) | outcome (Es-2) | outcome (HeLa) | outcome (Hek293T) | outcome (JEG-3) | Potency (OV90) | outcome (PA-1) | outcome (SKOV3) | outcome (Tov-21-G) | outcome (Tov112D) | activity, negative = cell killing [1, 2] -7.07% | activity, negative = cell killing [1, 3] -8.05% | activity, negative = cell killing [1, 4] -24.1% | activity, negative = cell killing [1, 5] 22.3%

C=CCNC(N)=S
inactive: outcome (MCC-13) | outcome (MKL-1) | outcome (MKL-2) | outcome (UISO) | outcome (WaGa) | outcome (C33A) | outcome (CAOV3) | outcome (CASKI) | outcome (Es-2) | outcome (HeLa) | outcome (Hek293T) | outcome (JEG-3) | Potency (OV90) | outcome (PA-1) | outcome (SKOV3) | outcome (Tov-21-G) | outcome (Tov112D) | activity, negative = cell killing [1, 2] -3.35% | activity, negative = cell killing [1, 3] -8.91% | activity, negative = cell killing [1, 4] -13.7% | activity, negative = cell killing [1, 5] -3.97%

Cn1cc(C(=O)[C@@H]2CCc3nc[nH]c3C2)c2ccccc21
inactive: outcome (MCC-13) | outcome (MKL-1) | outcome (MKL-2) | outcome (UISO) | outcome (WaGa) | outcome (C33A) | outcome (CAOV3) | outcome (CASKI) | outcome (Es-2) | outcome (HeLa) | outcome (Hek293T) | outcome (JEG-3) | Potency (OV90) | outcome (PA-1) | outcome (SKOV3) | outcome (Tov-21-G) | outcome (Tov112D)

CC1CCN(CCCC(=O)c2ccc(F)cc2)CC1
inactive: outcome (MCC-13) | outcome (MKL-1) | outcome (MKL-2) | outcome (UISO) | outcome (WaGa) | outcome (C33A) | outcome (CAOV3) | outcome (CASKI) | outcome (Es-2) | outcome (HeLa) | outcome (Hek293T) | outcome (JEG-3) | Potency (OV90) | outcome (PA-1) | outcome (SKOV3) | outcome (Tov-21-G) | outcome (Tov112D) | activity, negative = cell killing [1, 2] -15.8%
active: Potency ([1]; tumour line A) 10 µM

CCCCCOC(=O)Nc1nc(=O)n([C@@H]2O[C@H](C)[C@@H](O)[C@H]2O)cc1F
inactive: outcome (MCC-13) | outcome (MKL-1) | outcome (MKL-2) | outcome (UISO) | outcome (WaGa) | outcome (C33A) | outcome (CAOV3) | outcome (CASKI) | outcome (Es-2) | outcome (HeLa) | outcome (Hek293T) | outcome (JEG-3) | Potency (OV90) | outcome (PA-1) | outcome (Tov-21-G) | outcome (Tov112D) | activity, negative = cell killing [1, 2] 3.4% | activity, negative = cell killing [1, 3] -3.99% | activity, negative = cell killing [1, 4] -16.9% | activity, negative = cell killing [1, 5] 7.27%

Reference: PubChem BioAssay (NCATS)
